These sequences were tested against ABHD8 (assay: pooled miR-30 sensor sort-seq; sequence = guide strand). Conditions: shRNA.
Work on TTTTCCACCAGCAACCGCCCAT yielded a sensor-assay potency score (higher = more potent) of -0.43.
Work on TTTAACAGCTGCTTCTCCTTGG yielded a sensor-assay potency score (higher = more potent) of 0.506.
Sequence TTGAAGATTGAGCAGAAGCTGG has a sensor-assay potency score (higher = more potent) of -0.887.
For TTTGCAGCTAGTGATGCGCTTC, the sensor-assay potency score (higher = more potent) was -0.147.
With AAACTTATCGTGCATGCCGTGG the sensor-assay potency score (higher = more potent) was -1.36.
Sequence TTGACCTCTACAAAGGTGTAGC has a sensor-assay potency score (higher = more potent) of -0.315.
With TCACCTTGTGCACTAGGTCTGG the sensor-assay potency score (higher = more potent) was -0.472.
With TAGCGCTTGAAGATTGCTCGCA the sensor-assay potency score (higher = more potent) was 0.247.
Work on TTAACAGCTGCTTCTCCTTGGC yielded a sensor-assay potency score (higher = more potent) of -0.231.
In the case of TTGCGGTACACGGTGATCCGGC, the sensor-assay potency score (higher = more potent) is reported as -0.925.

Each sequence was assayed against ACACB in the same assay as above. Conditions: shRNA.
Sequence TTTGCTTCTGATTTACTCTTGG has a sensor-assay potency score (higher = more potent) of 0.795.
TTGATCTTGACCTCAGCCTGTA was tested, and the sensor-assay potency score (higher = more potent) was 0.316.
In the case of TTCTCAAACACACACGTCTTAT, the sensor-assay potency score (higher = more potent) is reported as -1.28.
In the case of TTCAGTAGTGAATCCGCTGGGA, the sensor-assay potency score (higher = more potent) is reported as 0.353.
For TTGGATGTGTAGACCTCTCTTC, the sensor-assay potency score (higher = more potent) was 0.36.
Work on TAGAGGTATTCCACTGTCCCTG yielded a sensor-assay potency score (higher = more potent) of -0.211.
With TATCACACACTTGTCGTAGTGG the sensor-assay potency score (higher = more potent) was 0.451.
For TTTATCAGATCTTTCTTTCGGA, the sensor-assay potency score (higher = more potent) was 0.775.
TTCGGTAACTGTCAACCTCTTC gave a sensor-assay potency score (higher = more potent) of -0.589.
TTACTCTTGGTGATCGGCTTGG was tested, and the sensor-assay potency score (higher = more potent) was 0.104.
For TTTATCACACACTTGTCGTAGT, the sensor-assay potency score (higher = more potent) was 0.458.
Work on TTCTTGTCTTCTTTGGAGGGGG yielded a sensor-assay potency score (higher = more potent) of -0.0633.
In the case of TTATCAGATCTTTCTTTCGGAA, the sensor-assay potency score (higher = more potent) is reported as -0.751.
With TTGTCATAAACATCTTCTGGGA the sensor-assay potency score (higher = more potent) was -0.671.
Sequence TTTGTCTGCATACATTTCTATG has a sensor-assay potency score (higher = more potent) of -1.38.
With TTGGACTGTACGAATGTCCGTA the sensor-assay potency score (higher = more potent) was 0.552.
For TTGTAAGCTGGATCGATCCTTC, the sensor-assay potency score (higher = more potent) was -0.276.
TAATTTCTTGAGGTTCTCGGGG gave a sensor-assay potency score (higher = more potent) of -0.145.
For TGTATCTGGACTCTCCTCCTTC, the sensor-assay potency score (higher = more potent) was -0.0476.
For TTCATGTAGGTGGTGTAGCTGT, the sensor-assay potency score (higher = more potent) was -0.772.
TACTTGTCTGAAAAGGATCGGG gave a sensor-assay potency score (higher = more potent) of 0.16.
Sequence TAAGAAAGCAACTCCATTCTTG has a sensor-assay potency score (higher = more potent) of 0.182.
TACATTTCTATGCACAGCGGGT showed a sensor-assay potency score (higher = more potent) of -1.13.

The sequences below were run against ACAD10 in the same assay as above. Conditions: shRNA.
TTCGGTGCCATACCTCACCAGC showed a sensor-assay potency score (higher = more potent) of -0.906.
TTCAGCTTTGGCTTTCTCCTTG was tested, and the sensor-assay potency score (higher = more potent) was -0.097.
TACAGCTCTCTGACAGGTGGAG showed a sensor-assay potency score (higher = more potent) of -0.377.
With AAGCACAGCTTGTAGATCCTAG the sensor-assay potency score (higher = more potent) was 0.0767.
TTCCAGTCCATACACCGTCAGA showed a sensor-assay potency score (higher = more potent) of -1.34.
In the case of TTTCATAATCCTGAACTCCCTC, the sensor-assay potency score (higher = more potent) is reported as -0.41.
For TTCACAGAGATCAAGAACGTTA, the sensor-assay potency score (higher = more potent) was 0.0116.
Also: reference of the scale not given here.
